Measured values: the supplement of paper PMC6522484
± gives the standard deviation of the averaged measurements.

Key:
[1] = tested on: DLD1; test: cell viability (CellTiter-Glo) relative to plate median (fraction of plate median); higher = more viable cells; conditions: 10 µM, treatment time 24 h
Outline: (§1)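 Kinase inhibitor library compounds were added at a final 10 µM for 24 h to colorectal cancer cells in 384-well plates, 24 h after seeding. The cells stably expressed lentiviral TCF/Wnt firefly luciferase reporters. Firefly luciferase and CellTiterGlo luminescence came from parallel plates, and each well was normalised to its plate median (webcellHTS2, additive, untransformed), averaged over two independent replicates.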

[2] = tested on: HCT116; test: as above; conditions: 10 µM; treatment time 24 h; reporter: TCF4/Wnt
Outline: as §1

[3] = tested on: SW480; test: as above; conditions: 10 µM; treatment time 24 h; reporter: 7TFP
Outline: as §1

[4] = tested on: DLD1; test: TCF/Wnt firefly luciferase reporter signal relative to plate median (fraction of plate median); higher = higher Wnt reporter signal; conditions: 10 µM, treatment time 24 h
Outline: as §1

[5] = tested on: HCT116; test: as above; conditions: 10 µM; treatment time 24 h; reporter: TCF4/Wnt
Outline: as §1

[6] = tested on: SW480; test: as above; conditions: 10 µM; treatment time 24 h; reporter: 7TFP
Outline: as §1

| SMILES | cell viability ([1]; reporter: 7TFP) | cell viability ([1]; reporter: TCF4/Wnt) | cell viability [2] | cell viability [3] | TCF/Wnt firefly luciferase reporter signal ([4]; reporter: 7TFP) | TCF/Wnt firefly luciferase reporter signal ([4]; reporter: TCF4/Wnt) | TCF/Wnt firefly luciferase reporter signal [5] | TCF/Wnt firefly luciferase reporter signal [6] |
| --- | --- | --- | --- | --- | --- | --- | --- | --- |
| COc1cc(Nc2ncc(F)c(Nc3ccc4c(n3)N(COP(=O)(O)O)C(=O)C(C)(C)O4)n2)cc(OC)c1OC [R788 (Fostamatinib)] | 0.89 ± 0.13 | 0.959 ± 0.046 | 0.888 ± 0.086 | 0.923 ± 0.037 | 0.781 ± 0.21 | 0.831 ± 0.079 | 2.88 ± 0.22 | 0.879 ± 0.079 |
| CNC(=O)c1ccccc1Nc1nc(Nc2ccc(N3CCOCC3)cc2OC)ncc1Cl | 0.8225 ± 0.00071 | 0.933 ± 0.069 | 0.895 ± 0.049 | 1.02 ± 0.073 | 0.638 ± 0.0099 | 0.823 ± 0.17 | 1.22 ± 0.28 | 1.08 ± 0.014 |
| C=CC(=O)Nc1cc2c(Nc3ccc(F)c(Cl)c3)ncnc2cc1OCCCN1CCOCC1 [CI-1033 (Canertinib)] | 0.868 ± 0.016 | 0.854 ± 0.068 | 0.968 ± 0.059 | 1.03 ± 0.035 | 0.353 ± 0.013 | 0.601 ± 0.096 | 1 ± 0.19 | 0.771 ± 0.32 |
| O=C(NCCCNc1nc(Nc2cccc(NC(=O)N3CCCC3)c2)ncc1I)c1cccs1 | 0.966 ± 0.19 | 0.97 ± 0.21 | 0.817 ± 0.6 | 1.06 ± 0.14 | 0.81 ± 0.0057 | 0.882 ± 0.32 | 1.06 ± 1.1 | 1.06 ± 0.021 |
| Cc1cc(C)c(/C=C2\C(=O)Nc3ccccc32)[nH]1 [Semaxanib (SU5416)] | 0.951 ± 0.016 | 1.02 ± 0.038 | 1.2 ± 0.071 | 0.879 ± 0.028 | 1.47 ± 0.021 | 1.335 ± 0.0071 | 0.91 ± 0.11 | 1.04 ± 0.021 |
| CN1CCN(c2cccc(Nc3nc4c(-c5ccc(S(C)(=O)=O)cc5)cccn4n3)c2)CC1 | 0.927 ± 0.013 | 0.896 ± 0.042 | 0.871 ± 0.031 | 1.055 ± 0.0071 | 0.96 ± 0.1 | 1.03 ± 0.057 | 1.32 ± 0.7 | 1.34 ± 0.56 |
| COc1cc2ncnc(Nc3ccc(F)c(Cl)c3)c2cc1OCCCN1CCOCC1 [Gefitinib (Iressa)] | 0.913 ± 0.069 | 0.968 ± 0.021 | 0.961 ± 0.052 | 0.917 ± 0.03 | 1.005 ± 0.0071 | 0.812 ± 0.18 | 0.76 ± 0.24 | 1.02 ± 0.039 |
| CCOc1ccn(-c2ccc(F)cc2)c(=O)c1C(=O)Nc1ccc(Oc2ccnc(N)c2Cl)c(F)c1 | 0.97 ± 0.071 | 0.971 ± 0.056 | 1.16 ± 0.014 | 0.991 | 0.983 ± 0.12 | 0.893 ± 0.12 | 1.19 ± 0.23 | 0.978 ± 0.031 |
| CCc1cnn2c(NCc3ccc[n+]([O-])c3)cc(N3CCCC[C@H]3CCO)nc12 | 0.985 ± 0.13 | 1.06 ± 0.021 | 0.809 ± 0.27 | 1.34 ± 0.042 | 0.462 ± 0.029 | 0.304 ± 0.03 | 0.128 ± 0.063 | 0.61 ± 0.33 |
| N#CCNC(=O)c1ccc(-c2ccnc(Nc3ccc(N4CCOCC4)cc3)n2)cc1 | 1.06 ± 0.014 | 1.12 ± 0.021 | 1.25 ± 0.078 | 1.09 ± 0.035 | 1.32 ± 0.26 | 1.16 ± 0.13 | 1.31 ± 0.25 | 0.923 ± 0.34 |
